Only some compounds are listed: those with a hit (about 5% of all), similar ones and a draw of the others.
USP8 inh – inhibitors of human USP8 deubiquitinase; Ubiquitin carboxyl-terminal hydrolase 8 (Homo sapiens), P40818; purified USP8, Ub-rhodamine cleavage fluorescence, 30 min; inhibition, % at 20 µM; actives 4.2% (n = 47,000); AID 1645853, 2021
Target sequence (P40818 whole entry, looked up): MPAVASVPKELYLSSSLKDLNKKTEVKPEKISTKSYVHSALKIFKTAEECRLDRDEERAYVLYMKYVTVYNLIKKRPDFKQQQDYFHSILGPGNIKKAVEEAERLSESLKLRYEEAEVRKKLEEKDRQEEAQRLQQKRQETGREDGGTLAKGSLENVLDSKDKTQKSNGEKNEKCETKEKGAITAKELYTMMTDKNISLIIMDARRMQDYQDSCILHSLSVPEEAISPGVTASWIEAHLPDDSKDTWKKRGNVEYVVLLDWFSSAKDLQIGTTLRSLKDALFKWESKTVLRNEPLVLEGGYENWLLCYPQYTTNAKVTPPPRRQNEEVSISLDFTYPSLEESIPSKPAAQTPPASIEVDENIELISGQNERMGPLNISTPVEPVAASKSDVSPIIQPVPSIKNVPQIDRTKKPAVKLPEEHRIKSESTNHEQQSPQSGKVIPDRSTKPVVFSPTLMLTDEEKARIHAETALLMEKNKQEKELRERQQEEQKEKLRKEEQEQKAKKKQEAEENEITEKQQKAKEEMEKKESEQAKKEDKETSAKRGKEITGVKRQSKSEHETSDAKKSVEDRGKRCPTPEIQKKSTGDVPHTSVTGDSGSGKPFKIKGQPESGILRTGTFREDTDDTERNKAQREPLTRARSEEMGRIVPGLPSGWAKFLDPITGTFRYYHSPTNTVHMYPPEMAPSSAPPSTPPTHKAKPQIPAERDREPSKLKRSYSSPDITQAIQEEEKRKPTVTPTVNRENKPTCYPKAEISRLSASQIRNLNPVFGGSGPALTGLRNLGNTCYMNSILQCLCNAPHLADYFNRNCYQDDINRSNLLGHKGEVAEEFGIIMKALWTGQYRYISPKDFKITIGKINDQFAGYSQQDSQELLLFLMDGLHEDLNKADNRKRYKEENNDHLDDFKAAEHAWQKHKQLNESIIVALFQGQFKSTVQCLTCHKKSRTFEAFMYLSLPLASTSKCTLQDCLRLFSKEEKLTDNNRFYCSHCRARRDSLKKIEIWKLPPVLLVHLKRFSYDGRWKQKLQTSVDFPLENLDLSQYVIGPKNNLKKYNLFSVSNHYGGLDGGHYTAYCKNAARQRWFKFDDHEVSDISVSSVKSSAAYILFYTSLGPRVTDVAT
USP7 inh – inhibitors of human USP7 deubiquitinase | Ubiquitin carboxyl-terminal hydrolase 7 (Homo sapiens), Q93009 | actives 0.3% (n = 47,000) | purified USP7, Ub-rhodamine cleavage fluorescence | inhibition, % at 20 µM
USP10 block – inhibitors of human USP10 deubiquitinase; Ubiquitin carboxyl-terminal hydrolase 10 (Homo sapiens), Q14694; purified USP10, Ub-rhodamine fluorescence, 60 min; inhibition, % at 20 µM; actives 1.1% (n = 47,000); AID 1645856, 2021
UCHL1 block – inhibitors of human UCHL1 deubiquitinase; Ubiquitin carboxyl-terminal hydrolase isozyme L1 (Homo sapiens), P09936; purified UCHL1, Ub-rhodamine cleavage fluorescence; inhibition, % at 20 µM; actives 0.2% (n = 47,000); AID 1645859, 2021
Each line names hits and unclear results; the compound was inactive in the other large screens. Rule as the data show it: active = inhibition above about 30%; inactive = the rest.

Cc1noc(-c2cc(=O)n(CC(=O)Nc3ccccc3Cl)c3ccccc23)n1	USP10 block 34
CS(=O)(=O)c1cccc(-c2nnc(NC(=O)c3ccc(Cc4ccccc4)cc3)o2)c1	USP8 inh 35, USP10 block 41
N#Cc1ccc(N2CC3(CCN(C(=O)N4CCCC4)C3)CC2=O)cc1 (stereo unspecified)	none
Cn1c(CCN2CCN(c3ccc(F)cc3)CC2)nc2cc(NC(=O)c3ccc(Cl)cc3)ccc21	USP8 inh 37
CCc1ccc(C(=O)Nc2cnn(-c3ncncc3N3CCOCC3)c2)cc1	none
Cc1ccc(-c2ccc(N3CCOCC3)nn2)cc1S(=O)(=O)N1CCOCC1	none
Cc1ccc(NC(=O)Cn2c(=O)n(-c3ccc(CC(=O)NCc4ccco4)cc3)c(=O)c3sccc32)c(C)c1	USP10 block 44
Cc1ccc(-n2ccn3c(CCC(=O)NCc4ccco4)nnc3c2=O)cc1C	none
O=C(NCc1cccc(Cl)c1)c1ccc(-c2nnc(-c3ccccc3)o2)cc1	USP8 inh 93
Cc1ccc(-c2noc(Cn3c(=O)[nH]c4cc5c(cc4c3=O)OCO5)n2)cc1	USP8 inh 55.0
O=C(NCc1ccc2c(c1)OCO2)c1c(O)c2cccnc2n(-c2ccccc2)c1=O	USP8 inh 81
CCC(=O)Nc1nc2cc(NC(=O)Nc3cc(C)cc(C)c3)ccc2s1	USP8 inh 60, USP10 block 32
COc1ccc(-c2ccc(SCC(=O)Nc3ccc(F)cc3)nn2)cc1OC	USP8 inh 83.1
Cc1oc(-c2[nH]ncc2C(=O)N2CCCC2)cc1S(=O)(=O)N1CCN(CC(C)C)CC1	none
Cc1nc(C2CN(Cc3ccc4c(c3)OCCO4)CCO2)cc(=O)[nH]1 (stereo unspecified)	none
COc1ccc(-c2nc(SCC(=O)Oc3c(C)cccc3C)n3[nH]c(=O)cc3n2)cc1	USP8 inh 83, USP10 block 46
CCCc1cc(=O)n2[nH]c(-c3ccccc3)cc2n1	none
Cc1noc(-c2nn(C)c3c2CN(C(=O)C(C)Oc2ccc(Cl)cc2)CC3)n1 (stereo unspecified)	none
CC(C)(C)C(=O)C1C2C(=O)N(c3ccc4c(c3)OCO4)C(=O)C2C2c3ccccc3C=CN12 (stereo unspecified)	USP8 inh 53
O=C(COc1ccc(N2CC(C(=O)NCc3ccccc3)CC2=O)cc1)Nc1ccc(F)cc1 (stereo unspecified)	USP8 inh 64
Cc1cc(Cl)ccc1OCC(=O)Nc1ncnc2sc3c(c12)CCCC3	none
O=C(NCc1noc(C2CCCCC2)n1)c1ccc(F)cc1	none
Cc1cc2c(cc(C(=O)NC3CC3)n2C)s1	none
NC(=O)c1cccc(NS(=O)(=O)c2ccccc2)c1	none
COC(=O)c1ccc(OCC2c3cc(OC)c(OC)cc3CCN2C(=O)Cc2ccc(F)cc2)cc1 (stereo unspecified)	USP8 inh 36
COc1ccc(OC)c(NC(=O)c2cc(F)ccc2-n2cnnn2)c1	none
COc1ccc(Cl)cc1Nc1nc(CN2CCOCC2)nc2sc3c(c12)CCC3	none
O=C(Oc1ccc(F)cc1)c1cc(-c2ccc3c(c2)OCCO3)on1	USP8 inh 55
Cc1ccc2c(Nc3ccccc3)c(-c3nc(C)no3)cnc2n1	none
Cc1nn(-c2ccc(F)cc2)c(C)c1S(=O)(=O)Nc1cccnc1	none
COc1ccc(OC)c(C2CCCN2Cc2nc(N)nc(N)n2)c1 (stereo unspecified)	none
CS(=O)(=O)N(CC(=O)O)[C@@H]1C[C@@H]2CO[C@H](c3ccccc3)C[C@@H]2C1	none
O=C(Nc1ccc(CN2CCOCC2)cc1)C1CCCN(c2ncccn2)C1 (stereo unspecified)	none
CCOc1cccc(CNC(=O)C2c3ccccc3CC(=O)N2CC)c1 (stereo unspecified)	USP8 inh 55
O=C(Nc1ccc2ccccc2c1)C(=O)C1C(=O)Nc2ccccc21 (stereo unspecified)	USP8 inh 62
CCOC(=O)c1noc2nc(C)nc(NCc3ccc(OC)cc3)c12	USP8 inh 40
CC(=O)N1CCN(c2cc(-c3noc([C@@H]4CCCN4C4CCN(C)CC4)n3)ccn2)CC1	none
O=C(NCc1cc(F)cc(F)c1)c1c(O)c2cnn(Cc3ccccc3)c2[nH]c1=O	none
O=C(CNC(=O)c1ccc2nc(-n3cccc3)sc2c1)NCc1ccco1	USP8 inh 76
O=C(c1cccnc1)N1CCC2(CC1)CCN(c1ncc(F)cn1)C2	none
O=C(c1[nH]nc2c1COc1ccccc1-2)N1CCN(c2ncccn2)CC1	none
COc1ccc(S(=O)(=O)c2ccc(NC(=O)c3cccc(Cl)c3)cc2C#N)cc1	none
CCOC(=O)c1noc2nc(C)nc(NCC3CCN(Cc4ccc(C)cc4)CC3)c12	none
NC(=O)CN1CCCC(c2nccnc2-c2ccccc2F)C1 (stereo unspecified)	none
Cc1ccc(C)c(Cn2cnc3c(nnn3-c3cccc(F)c3)c2=O)c1	USP8 inh 54
O=C(Nc1ccc(Cl)cc1)C1CCCN(c2ncccn2)C1 (stereo unspecified)	USP8 inh 32.6
Cc1cccc(C(=O)Nc2cccc(SC(C(=O)Nc3ccc(O)c(C(=O)O)c3)c3ccccc3)c2)c1 (stereo unspecified)	USP8 inh 87.9, USP10 block 31.4
Cc1ccccc1N1CC(C(=O)N2CCN(C(=O)c3ccco3)CC2)CC1=O (stereo unspecified)	none
COc1cc(OC)cc(-c2noc(Cn3c(=O)[nH]c4cc5c(cc4c3=O)OCO5)n2)c1	USP8 inh 82.2
COc1ccc(-c2cc(-c3nnc(COC(=O)CC4CCCC4)o3)c3ccccc3n2)cc1OC	USP8 inh 64
O=C(c1[nH]nc2c1COc1ccccc1-2)N1CCN(c2ccccn2)CC1	USP8 inh 50
CC1Cc2ccccc2N1C(=O)Cc1csc(NC(=O)c2ccc(=O)[nH]c2)n1 (stereo unspecified)	USP8 inh 47
Cc1nc(N2CCCC2)ncc1-c1cc(=O)[nH]c(Nc2ccc(Cl)cc2Cl)n1	USP10 block 51
COc1ccc(NC(=O)Cn2c(C)cc(=O)n3nc(-c4cccc(C)c4)nc23)cc1	USP8 inh 64, USP10 block 47
O=c1ccc(-c2noc(/C=C/c3ccc4c(c3)OCO4)n2)c[nH]1	none
O=C(Cn1c(Cc2ccccc2)nc2ccccc21)N1CCc2ccccc21	USP8 inh 49
O=C1Nc2cc(C(=O)N3CCCC3)ccc2NC1CS(=O)(=O)Cc1ccc(F)cc1Cl (stereo unspecified)	USP8 inh 35
CCOc1cc(C(=O)N2CCNC(=O)CC2c2ccccc2)ccc1OC (stereo unspecified)	none
Cc1nc(-c2noc(-c3cccc(F)c3)n2)cn1CC(=O)Nc1ccccc1	USP8 inh 38, USP10 block 62
CCCCCCCCCCCCCCCc1cc(O)cc(O)c1C(=O)O	USP10 block 63
O=C(Nc1nncs1)c1cn[nH]c1-c1ccc(F)cc1	none
O=C(Cc1nnc(-c2ccc3ncccc3c2)o1)NCc1ccccc1	none

Screening results deposited in PubChem BioAssay by Buhrlage Lab, Dana-Farber Cancer Institute and Novartis Institutes for BioMedical Research (Cambridge, Mass).
